PubChem BioAssay AID1159580 (chemical genetic matrix, 2015)
Values joined by “and” are separate entries in the source; they are usually repeats but may differ in a detail not shown here. Equal values may be shown once. The campaign covered roughly 5,500 compounds. About 2,000 (36%) were called active. Not shown: some 18% with an inconclusive outcome. Cut-off read from the data, not from the text of the source: active = normalized growth mostly below about 0.91 (no sharp cut-off); inconclusive = no clear call, values can overlap the other calls; inactive = mostly above about 0.92. Some of the results follow.

Assay: chemical genetic growth profiling, strain panel (AID 1159580);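 note: tested at 20 µM; growth read once vehicle control cultures reached saturation at 30 °C; 1 = growth at the plate median or of vehicle wells; lower values mean less growth of the strain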
Settings: S. cerevisiae deletion strains, growth OD

Measured: normalized growth

C[n+]1ccccc1/C=N/O
inactive: locus YAL013W, strain DEP1, active compounds read low 1.01 | locus YAL021C, strain ccr4, active compounds read low 0.99 | locus YAL026C, strain drs2, active compounds read low 1.02 | locus YAL030W, strain snc1, active compounds read low 1 | locus YBL061C, strain skt5, active compounds read low 0.992 | locus YBR009C, strain hhf1, active compounds read low 1.03 | locus YBR021W, strain FUR4, active compounds read low 0.985 | locus YBR023C, strain chs3, active compounds read low 0.995 | locus YBR171W, strain sec66, active compounds read low 1 | locus YBR229C, strain ROT2, active compounds read low 1.01 | locus YBR231C, strain swc5, active compounds read low 1.02 | locus YBR279W, strain paf1, active compounds read low 1.01 | locus YCL011C, strain gbp2, active compounds read low 1.01 | locus YCL016C, strain dcc1, active compounds read low 1.01 | locus YCL029C, strain bik1, active compounds read low 1.01 | locus YCL069W, strain vba3, active compounds read low 1 | locus YCR088W, strain abp1, active compounds read low 1 | locus YDL005C, strain med2, active compounds read low 0.986 | locus YDL035C, strain GPR1, active compounds read low 1.01 | locus YDL040C, strain nat1, active compounds read low 1.01 | locus YDL074C, strain BRE1, active compounds read low 1 | locus YDL101C, strain DUN1, active compounds read low 1.01 | locus YDL134C, strain PPH21, active compounds read low 0.997 | locus YDL185W, strain tfp1, active compounds read low 0.999 | locus YDL192W, strain arf1, active compounds read low 1 | locus YDR001C, strain nth1, active compounds read low 0.997 | locus YDR069C, strain doa4, active compounds read low 1.02 | locus YDR101C, strain arx1, active compounds read low 1 | locus YDR137W, strain rgp1, active compounds read low 1.01 | locus YDR150W, strain NUM1, active compounds read low 1.01 | locus YDR159W, strain sac3, active compounds read low 0.967 | locus YDR162C, strain NBP2, active compounds read low 1.01 | locus YDR195W, strain ref2 0.999 | locus YDR297W, strain sur2, active compounds read low 1.01 | locus YDR318W, strain mcm21, active compounds read low 0.994 | locus YDR334W, strain swr1, active compounds read low 1 | locus YDR335W, strain msn5, active compounds read low 1.01 | locus YDR388W, active compounds read low 0.996 | locus YDR392W, strain spt3, active compounds read low 0.918 | locus YDR502C, strain sam2, active compounds read low 1 | locus YEL003W, strain gim4, active compounds read low 1.01 | locus YEL037C, strain rad23, active compounds read low 0.998 | locus YEL061C, strain CIN8 (second series), active compounds read low 1.02 | locus YEL061C, strain CIN8, active compounds read low 1.01 | locus YER015W, strain faa2, active compounds read low 1.01 | locus YER016W, strain bim1, active compounds read low 0.991 | locus YER110C, active compounds read low 1.01 | locus YER111C, strain swi4, active compounds read low 1 | locus YER155C, strain BEM2 (second series), active compounds read low 1.02 | locus YER155C, strain BEM2, active compounds read low 0.998 | locus YER167W, strain BCK2, active compounds read low 1.01 | locus YFR010W, strain ubp6, active compounds read low 1.02 | locus YGL078C, strain dbp3, active compounds read low 1.02 | locus YGL086W, strain mad1, active compounds read low 1.01 | locus YGL167C, strain pmr1, active compounds read low 1.01 | locus YGL173C, strain kem1, active compounds read low 0.991 | locus YGL227W, strain vid30, active compounds read low 0.994 | locus YGL240W, strain doc1, active compounds read low 0.993 | locus YGL248W, strain PDE1, active compounds read low 1.01 | locus YGL253W, strain hxk2, active compounds read low 1.02 | locus YGR078C, strain PAC10, active compounds read low 1.01 | locus YGR135W, strain pre9, active compounds read low 1.01 | locus YGR229C, strain SMI1, active compounds read low 1.02 | locus YGR252W, strain gcn5, active compounds read low 0.954 | locus YHR013C, strain ard1, active compounds read low 0.982 | locus YHR027C, strain rpn1, active compounds read low 1 | locus YHR030C, strain SLT2, active compounds read low 1.01 and 1 | locus YHR079C, strain IRE1 (second series), active compounds read low 0.995 | locus YHR079C, strain IRE1, active compounds read low 0.997 | locus YHR094C, strain hxt1, active compounds read low 1 | locus YHR129C, strain ARP1, active compounds read low 1.01 | locus YHR142W, strain chs7, active compounds read low 1.02 | locus YHR200W, strain rpn10, active compounds read low 0.99 | locus YIL066C, strain RNR3, active compounds read low 1.01 | locus YIL073C, strain SPO22, active compounds read low 0.996 | locus YIL125W, strain kgd1, active compounds read low 0.985 | locus YIR030C, strain dcg1, active compounds read low 1.01 | locus YJL092W, strain hpr5, active compounds read low 1.01 | locus YJL095W, strain BCK1 (second series), active compounds read low 0.99 | locus YJL095W, strain BCK1, active compounds read low 1.01 | locus YJL115W, strain asf1, active compounds read low 1.01 | locus YJL129C, strain trk1, active compounds read low 1.01 | locus YJL134W, strain LCB3, active compounds read low 1.01 | locus YJL154C, strain vps35, active compounds read low 1.02 | locus YJL164C, strain tpk1, active compounds read low 1 | locus YJL166W, strain qcr8, active compounds read low 1.01 | locus YJL168C, strain set2, active compounds read low 0.995 | locus YJL187C, strain SWE1 (second series), active compounds read low 1.01 | locus YJR043C, strain POL32, active compounds read low 0.995
